This note sets out measurements from ChEMBL document CHEMBL3988442, “University of Dundee, Small-Polar-MMV Screening Library” (2021).

Among all 48,000 compounds or so, about 13,000 (27%) showed an effect of 50% or more. The list shows a part of the results.

This experiment has as its system Wolbachia pipientis. Put plainly: Anti-Wolbachia Cell-Based Screen. Type of experiment: functional. Details: scale not given: in the data most compounds retested in dose-response had high values. Particulars: 5 µM.
`Cc1ccc(CNC(=O)C2CCCCN2C(=O)OC(C)(C)C)cn1` (stereo unspecified): the “Percent Effect” value is listed as 1.092%.

Turning to `CC(C)C(C)NC(=O)c1ncn2c1CN(C)S(=O)(=O)c1ccccc1-2.O=C(O)C(F)(F)F` (stereo unspecified), the “Percent Effect” value is recorded as 211.3%. Consider `CC(=O)N1CCC(c2cc(C(F)(F)F)n3ccnc3n2)CC1`, for which the “Percent Effect” value is given as 1.424%. In the case of `CC(C)c1cc(C(=O)N2CCNCC2C(=O)NCc2ccncc2)on1` (stereo unspecified), the “Percent Effect” value was -12.97%. Under `CCOCC1CN(Cc2csc(C)n2)Cc2nccn2C1.O=C(O)C(F)(F)F` (stereo unspecified) stands -4.835%. The same measure for `CCc1ccc(C2CC(=O)Nc3cc(OC)c(NS(C)(=O)=O)cc32)o1` (stereo unspecified): 82.49%.

As for `COC(=O)C(C)CN(C)S(=O)(=O)c1c(Br)cc2[nH]c(=O)oc2c1Cl` (stereo unspecified), the “Percent Effect” value stood at 24.19%. On to `Cc1nc2ccccc2nc1CN1CCCC1Cn1cncn1` (stereo unspecified), for which the “Percent Effect” value is given as -6.198%.

With `CCc1ncncc1C(=O)NCCN1CCC(C)CC1`, the “Percent Effect” value is on record as 6.983%. Under `CC(C)CC(C#N)NC(=O)CCNC(=O)C(C)(C)C` (stereo unspecified) stands 9.809%. Turning to `Cn1cnnc1C1CCCN(C(=O)c2n[nH]c3ccccc23)C1` (stereo unspecified), the “Percent Effect” value is listed as 7.957%.

Consider `O=C(O)C(c1ccc2c(c1)OCO2)N1CCC(O)(c2cccnc2)CC1` (stereo unspecified), for which the “Percent Effect” value is reported as -24.46%. The same measure for `CC(C)c1nn(C)c(N2CCOCC2)c1CN[C@H](C)CO`: -7.825%; for `O=C(c1ncccn1)N1C[C@@H]2COC[C@]2(COCc2cccnc2)C1`: 11.05%; for `NS(=O)(=O)c1ccc(NCc2ccccc2)cc1C(F)(F)F`: 11.93%.

For `Cn1cc(C(=O)CC2CCCN2C(=O)c2ccncc2F)cn1` (stereo unspecified), the “Percent Effect” value is listed as 96.19%. In the case of `CN(CC1CCN(CCO)CC1)CC(O)c1ccc(F)cc1` (stereo unspecified), the “Percent Effect” value is reported as 8.04%. Under `COCCCN1CCC(NC(=O)C(C)C)CC1` stands 12.3%; under `COc1coc(C(=O)Nc2nc(-c3cccnc3)cs2)cc1=O`, 125.3%. As for `Cn1ncc2c(NCCn3cccc3)nc(C3CCCC3)nc21`, the “Percent Effect” value was 12.23%.

Regarding `Cc1ccc(OCCC(=O)N(C)CCC#N)cc1C`, the “Percent Effect” value is -4.451%. The same measure for `CC(C)c1ncncc1C(=O)N1CCN(Cc2cscn2)CC1`: -5.142%.

Take `CCn1cc(S(=O)(=O)NC(CO)Cc2c[nH]c3ccccc23)cn1` (stereo unspecified): the “Percent Effect” value was -10.13%.

With `Cn1cc(CNC2CCOCC2)c(-c2cc3ccccc3o2)n1`, the “Percent Effect” value is listed as 2.257%. Turning to `Cc1ccc(N2CCCc3sc(C(=O)NCC4CCCO4)nc32)nn1` (stereo unspecified), the “Percent Effect” value came to 101.4%. Take `CCCc1n[nH]c(C2CN(C(=O)c3ccnc(C4CC4)n3)CCO2)n1` (stereo unspecified): the “Percent Effect” value worked out at 146%. Under `COCCn1cc(NCc2c[nH]nc2-c2ccc(OC)cc2)cn1` stands -43.6%; under `CC(C)CN1C(=O)CC[C@H]2CN(C(=O)c3ncc[nH]3)CC[C@H]21`, 5.326%; under `CC(C)(C)OC(=O)N1CC(=O)N(CCc2ccccc2)CC(O)C1` (stereo unspecified), 114.6%.

As for `CCC(=O)N1CCCCC1c1nc(O)c2c(n1)CN(C(=O)C1CC1)CC2` (stereo unspecified), the “Percent Effect” value was 109.8%. Under `Cc1ccc(C2CC(=O)NCc3nc(N)sc32)cc1C` (stereo unspecified) stands 0.1432%; under `Cc1ccc(C(=O)NCC(C)Cn2ccnc2C)c(=O)[nH]1` (stereo unspecified), -21.01%.

On to `NC(=O)C1CCN(Cc2ccc(S(=O)(=O)N3CCCC3)o2)CC1`, for which the “Percent Effect” value stood at -8.364%. With `CNc1ncccc1C(=O)N1CCCC2(CCN(C)CC2)CC1`, the “Percent Effect” value is -1.008%. The same measure for `CCC[C@H]1CN(Cc2ccc(N(C)C)nc2)C[C@@H]1NC(=O)CSC`: -2.183%; for `CSc1ccc(C(=O)C2CCCN(C(=O)Cn3cnnn3)C2)cc1` (stereo unspecified): -23.42%. The same measure for `Cl.O=C(C1CCCC1)N1C[C@@H](c2ccsc2)[C@@H]2CN(C3CCCC3)CC[C@@H]21`: 194.4%; for `Cc1nc(N2CCC3(CCCN(CC4CC4)C3=O)C2)c2sccc2n1` (stereo unspecified): -31.46%; for `O=C(O)C(F)(F)F.O=S(=O)(NC1CCC12CCN(CC1CC1)CC2)c1ccccc1` (stereo unspecified): 2.266%. Under `CC(C)(C)OC(=O)NC(C)(C(N)=O)c1cccc(Cl)c1` (stereo unspecified) stands 178.1%; under `Cc1ccc(NC(C)C(=O)NCc2cccs2)cc1C` (stereo unspecified), -16.27%.

`CCOCCNS(=O)(=O)c1ccc2c3c1CCCN3C(=O)CO2`: the “Percent Effect” value amounted to 17.61%. The same measure for `COC(=O)C1Cc2nc[nH]c2CN1Cc1ccc(Sc2ncccn2)o1` (stereo unspecified): 2.291%; for `Cc1ccc2c(c1)N(C(=O)c1cc[nH]c(=O)c1)CC(C)O2` (stereo unspecified): 102.6%; for `CC(C)Cc1nc(CS(=O)(=O)c2ccccc2)no1`: -7.933%. In the case of `CC(C)Cc1nc(CCn2ccc(=O)[nH]c2=O)n(-c2ccccn2)n1`, the “Percent Effect” value was 0.8317%. On to `CCn1nccc1S(=O)(=O)N1CCC2(CCCN(C(C)C)C2=O)C1` (stereo unspecified), for which the “Percent Effect” value was -32.08%. Turning to `O=C(CCn1cncn1)NC1CCc2nccn2C1` (stereo unspecified), the “Percent Effect” value is listed as 104.2%.

`CCCOC(=O)NCCC1CN(c2cnn(C)c(=O)c2)CCO1` (stereo unspecified): the “Percent Effect” value was 96.42%. Under `COCCN1CC(C(=O)NCc2ccc(C)s2)CC1=O` (stereo unspecified) stands -3.089%. Under `CCN(C(=O)CN1CCC(c2cc3ccccc3[nH]2)CC1)C1CC1` stands -6.072%; under `CN1C(=O)[C@H](OC(N)=O)[C@@H](C(=O)Nc2ccccc2)C12CCNCC2`, 104.3%; under `COc1ccc(CCN2CCC(N3CCN(C)C3=O)CC2)cc1`, -2.52%. Under `O=C(c1cccc(S(=O)(=O)NCCCn2cccn2)c1)N1CCOCC1` stands -8.398%; under `CC(=O)N1CC2(CCCN(Cc3ccc(Cl)cc3)C2)Cc2ccccc21` (stereo unspecified), 131.8%; under `CCN(CCCNC(=O)c1cc2cccc(F)c2o1)S(C)(=O)=O`, 13.88%.
